Values joined by “and” are separate entries in the source; they are usually repeats but may differ in a detail not shown here. Equal entries are not always repeated. Records with an inconclusive call do not appear. Active and inactive are the calls of the source. Unless noted, calls follow the shape of the dose curve; as a rule, active = well fitted curve in the direction sought with a large enough effect; inconclusive = small, poorly fitted or top-dose-only effect, or another doubt; inactive = no such curve, though single readings can be large; an effect the other way counts as inactive or inconclusive.

Experiment [1] can be described thus: Cell Proliferation Assay Versus the ED40515 IL2 Dependent ATL cell lines (AID 1053195; calls by dose curve). Conditions: ED40515 IL2-dependent ATL cells. Summed up:
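CellTiter-Glo luminescence (15 min, RT) measured viability after 48 hours at 37C; cells were ED40515 +IL2, 1000/well, in phenol red-free RPMI with 5% FBS. Controls: DMSO and 9.2 uM bortezomib.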

A short description of experiment [2]: High-throughput drug toxicity screening in the BPDCN cell line Gen2.2 (AID 1224824; call rule not given here;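 also: cells exposed to compounds for 48 h before reading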). Conditions: Gen2.2 BPDCN cells; at 45.8 µM (top of the series) unless noted. Summed up: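 Gen2.2, 500 cells/well, phenol red-free RPMI/10% FBS/Pen-Strep; 48 h cpd, 37 °C/5% CO2; CTG lum, 15 min RT. Norm: DMSO = 100%, bortezomib 9.2 uM final = 0%.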
A short description of experiment [3]: High-throughput drug toxicity screening in the BPDCN cell line Cal-1 (AID 1224825; call rule not given here). Conditions: Cal-1 BPDCN cell viability, qHTS; at 45.8 µM (top of the series) unless noted. The essentials: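 Percent activity derived from CellTiter-Glo luminescence, scaling DMSO to 100% and 9.2 uM final bortezomib to 0%. BPDCN Cal-1 cells (500/well, RPMI plus 10% FBS) incubated with compounds 48 hours at 37C before reading.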
A general note: qHTS replaces the single test concentration by a dilution series.

Experiment [4] is described as follows: qHTS assay for measurement of the activity of small molecule inhibitors on Zika virus induced Caspase-3 activity in human iPSC derived neural progenitor cells (hNPCs) (AID 1224857). Also: % of control where 0% means no effect; nearly all actives have a fitted effect of over 65% in size. Conditions: hNPCs ZIKV-induced caspase-3/7, Caspase-Glo luminescence, 6 h; series mostly up to 45.7 µM. The essentials: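 Pretreat hNPCs with compound 1 h; infect ZIKV 2 FFU/cell; 6 h 37 C, 5% CO2; Caspase-Glo 3/7, 30 min RT; luminescence; normalize to no-virus and virus-only wells.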

The nature of experiment [5]: qHTS assay for measurement of the activity of small molecule inhibitors on Zika virus induced Caspase-3 activity in human astrocytoma cells (AID 1224859).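 Also: plate controls were ZIKV-infected untreated cells for no effect and uninfected cells for full effect.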 Conditions: SNB-19 ZIKV-induced caspase-3/7, luminescence, 6 h; series mostly up to 45.7 µM. Summed up:
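Human SNB-19 astrocytoma cells in RPMI 1640 with 10% FBS receive compound one hour ahead of Zika virus at 2 FFU/cell. After 6 h infection, caspase-3/7 activity is detected by Caspase-Glo luminescence.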

Experiment [6] in a line: qHTS Screen of the MIPE 4.0 Collection Against Ewings Sarcoma (RDES) (AID 1259252). Also: nearly all actives have a fitted effect of over 35% in size. Also: potency is read from the fitted curve at half-maximal effect. Conditions: RD-ES Ewing sarcoma viability, CellTiter-Glo, 48 h; series mostly up to 45.8 µM. The essentials: (§1)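 Cells plated in serum-containing RPMI (5% FBS) and treated with compound dilutions for 48 h. Readout luminescent viability; normalization relied on vehicle (no inhibition) and media-only columns (full inhibition).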

Experiment [7] in a line: qHTS Screen of the MIPE 4.0 Collection Against Ewings Sarcoma (TC71) (AID 1259253). Also: nearly all actives have a fitted effect of over 40% in size. Also: potency is read from the fitted curve at half-maximal effect. Conditions: TC71 Ewing sarcoma viability, CellTiter-Glo, 48 h; series mostly up to 45.8 µM. Summed up: as §1
A short description of experiment [8]: qHTS Screen of the MIPE 4.0 Collection Against Ewings Sarcoma (EW8) (AID 1259255). Also: nearly all actives have a fitted effect of over 35% in size. Also: potency is read from the fitted curve at half-maximal effect.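 As to viability: 100% = DMSO-treated cells and 0% = medium-only wells without cells.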 Conditions: EW8 Ewing sarcoma viability, CellTiter-Glo, 48 h; series mostly up to 45.8 µM. Summed up: as §1
The nature of experiment [9]: qHTS Screen of the MIPE 4.0 Collection Against Ewings Sarcoma (TC32) (AID 1259256). Also: nearly all actives have a fitted effect of over 45% in size. Also: potency is read from the fitted curve at half-maximal effect. Conditions: TC32 Ewing sarcoma viability, CellTiter-Glo, 48 h; series mostly up to 45.8 µM. The essentials:
as §1

Experiment [10] in a line: Identifying Small Molecule Inhibitors of Pancreatic Cancer Stem Cells (SN12C, Adherent) (AID 1259358).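 Also: cell survival measured after 48 h of compound exposure.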 Also: potency is read from the fitted curve at half-maximal effect. Conditions: viability/growth inhibition; series mostly up to 46.1 µM. The essentials:
(§2)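 Pre-formed 14-day tumor spheroids or adherent cells dosed and incubated 48 h, 37C, 5% CO2. Viability assessed by CellTiter-Glo.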

Experiment [11] can be described thus: Identifying Small Molecule Inhibitors of Pancreatic Cancer Stem Cells (SN12C, Spheroid) (AID 1259360). Also: potency is read from the fitted curve at half-maximal effect.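 As to viability (% of control): 100% = DMSO-treated cells and 0% = wells without cells.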 Conditions: Potency: SN12C spheroid viability; series mostly up to 46.1 µM. Summed up: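 Spheroids grown 14 days in stem cell media on hydrogel-coated nonadherent plates; 2D lines seeded directly. Compounds added after 4 h attachment, 48 h at 37C, 5% CO2; CellTiter-Glo luminescence normalized to DMSO (no inhibition) and no-cell wells (full inhibition).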

Experiment [12] is described as follows: Identifying Small Molecule Inhibitors of Pancreatic Cancer Stem Cells (Panc1, Adherent) (AID 1259362).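 Also: compound exposure lasted 48 h before the viability read; plate controls were DMSO-treated cells for no effect and cell-free media wells for full effect.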 Conditions: Potency: viability; series mostly up to 46.1 µM. The essentials:
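Cytotoxicity read by CellTiter-Glo luminescence after 48 h compound exposure at 37C; percent activity scaled between DMSO-treated cells and cell-free wells. Spheroid formats used cells pre-formed 14 days in stem cell media on hydrogel.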

A short description of experiment [13]: P-glycoprotein substrates identified in KB-3-1 adenocarcinoma cell line, qHTS therapeutic library screen (AID 1346986). Also: nearly all actives have a fitted effect of over 60% in size.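 Also: potency is read from the fitted curve at half-maximal effect; potency is for cytotoxicity meaning loss of cell viability.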 Conditions: KB-3-1 parental cells viability, CellTiter-Glo, 72 h; series mostly up to 44.5 µM. The essentials: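 Viability read by CellTiter-Glo after 72 h compound exposure in dose-response of KB-3-1 and KB-8-5-11 (P-gp-high) cells. Hits needed AC50 < 10 uM, >50% maximum response and curve class -1.1 to -2.4. Cherry-picks retested ± tariquidar, including pcDNA/MDR-19 HEK-293 pair.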

The nature of experiment [14]: P-glycoprotein substrates identified in KB-8-5-11 adenocarcinoma cell line, qHTS therapeutic library screen (AID 1346987). Also: nearly all actives have a fitted effect of over 65% in size. Also: potency is read from the fitted curve at half-maximal effect. Conditions: KB-8-5-11 (P-gp overexpressing) viability, CellTiter-Glo, 72 h; series mostly up to 44.5 µM. Summed up: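 Compounds are pinned in dose-response onto KB-8-5-11 cells (500 cells/well, colchicine-free medium) and left 72 h at 37 degree C. CellTiter-Glo luminescence then yields AC50 values.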

Experiment [15] in a line: Cell Proliferation Assay Versus the ED40515 IL2 Independent ATL cell lines (AID 1053194; calls by dose curve). Conditions: ED40515 IL2-independent ATL cells. The essentials:
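CellTiter-Glo luminescence, read after 15 min at RT, gave viability of IL-2-free ED40515 cells (1000/well, RPMI plus 5% FBS) following 48 h drug exposure at 37C. Control wells held DMSO or 9.2 uM bortezomib.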

The nature of experiment [16]: Identifying Small Molecule Inhibitors of Pancreatic Cancer Stem Cells (Panc1, Spheroid) (AID 1259359).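 Also: potency is read from the fitted curve at half-maximal effect; compound exposure lasted 48 h before reading.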 Conditions: Panc1 spheroid cancer stem cell viability; series mostly up to 46.1 µM. Summed up: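 Endpoint: ATP-based luminescence, 48 h drug exposure. Bortezomib at 9.2 uM final as full-kill control; DMSO vehicle as negative control; activity normalized between vehicle and cell-free wells.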

The nature of experiment [17]: Identifying Small Molecule Inhibitors of Pancreatic Cancer Stem Cells (A278, Adherent) (AID 1259361). Also: nearly all actives have a fitted effect of over 35% in size.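 As to viability (% of control): 100% = DMSO-treated cells and 0% = cell-free media-only wells.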 Conditions: series mostly up to 46.1 µM. Summed up:
as §2

The nature of experiment [18]: qHTS assay to identify small molecule inhibitors of chordoma cells - UCH-1 (AID 1259355). Also: % is scaled to controls: 0 for no effect and ±100 for the full control effect; nearly all actives have a fitted effect of over 55% in size. Conditions: UCH-1 chordoma viability, CellTiter-Glo, 48 h, combination, with auranofin plus four topoisomerase inhibitors; series mostly up to 46.1 µM. The essentials:
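800 cells/well, overnight attach; compounds pinned at 15 concs, then auranofin/camptothecin/doxorubicin/rubitecan/topotecan combo added; 48hr 37 C, 5% CO2; CellTiter-Glo, 30min RT, luminescence.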

Experiment [19] is described as follows: qHTS assay to identify small molecule inhibitors of chordoma cells - UCH-2 (AID 1259356). Also: % is scaled to controls: 0 for no effect and ±100 for the full control effect. Conditions: UCH-2 chordoma viability, CellTiter-Glo ATP luminescence, 48 h; series mostly up to 46.1 µM.
The nature of experiment [20]: Natriuretic polypeptide receptor (hNpr1) antagonism - Pilot counterscreen GloSensor control cell line (AID 1347045; calls by dose curve; also: % is scaled to controls: 0 for no effect and ±100 for the full control effect). Conditions: HEK293 cGMP GloSensor cells, SNP-stimulated luminescence, 20 min; series mostly up to 38.3 µM. The essentials:
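Control counterscreen: luciferase cGMP-biosensor HEK293 cells (no Npr1) received compound for 30 min at room temperature after GloSensor substrate loading. Luminescence was measured before and 20 min after soluble guanylyl cyclase activation by 50 uM nitroprusside.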

As to `COc1cccc2cc(-c3nc(C4CCC(C(=O)O)CC4)n4ncnc(N)c34)[nH]c12` (centres undefined), the Potency in [1] was 4.18 µM (active); in [6], 0.833 µM (active); in [7] it was 0.662 µM (active); in [8], 0.526 µM (active); in [9], 0.526 µM (active); in experiment [10], 0.833 µM (active). Also, the Potency in [11] was 0.372 µM (active); in experiment [13], 1.3 µM (active); in [14], 296 nM (active) and 1.46 µM (active) and 1.3 µM (active). In addition, the cell viability, % of control (lower = more cytotoxic) in experiment [2] was found to be 5.49%. Further, in experiment [3], the viability (% of control) amounted to 21%. Besides, the Potency result in experiment [4], in [5] and in [12] was “inactive” throughout.
`CC(C)c1onc(-c2c(Cl)cccc2Cl)c1COc1ccc(/C=C/c2cccc(C(=O)O)c2)c(Cl)c1`: the Potency in experiment [15] was 33.2 µM (active); in experiment [16], 18.7 µM (active). In addition, the Potency result in experiment [10] and in [12] was “inactive” throughout.
Take `OCCn1cc(-c2cnc3nnn(Cc4ccc5ncccc5c4)c3n2)cn1`: the Potency in experiment [1] is 18.7 µM (active). Moreover, the viability (% of control) in experiment [3] turned out to be 89.8%. Also, the Potency result in [4], in [5], in experiment [6], in [7], in experiment [8] and in [9] was “inactive” each time. The Potency result in experiment [10] and in experiment [14] was “inactive” each time.
`CCc1cc(Nc2nccc(-c3c(-c4ccc(OC)c(C(=O)Nc5c(F)cccc5F)c4)nc4ccccn34)n2)c(OC)cc1N1CCC(N2CCN(S(C)(=O)=O)CC2)CC1`: the Potency in experiment [1] is 1.66 µM (active); in experiment [6] it was 26.4 µM (active); in experiment [7], 18.7 µM (active); in experiment [8], 18.7 µM (active); in experiment [9] it was 16.6 µM (active). The viability (% of control) in experiment [3] came out at 79.3%. Besides, the Potency result in [4], in [5], in [10], in experiment [11], in [12] and in experiment [14] was “inactive” throughout. Moreover, in experiment [17], the IC50 (viability decrease) entry is “inactive”.
With `Nc1nc2ccc(OC(F)(F)F)cc2s1`, the Potency in experiment [1] is 23.5 µM (active). Further, in experiment [2], the cell viability, % of control (lower = more cytotoxic) is 93.2%. Further, the viability (% of control) in [3] amounted to 103%. Besides, the Potency result in [4], in [5], in experiment [18] and in experiment [10] was “inactive” each time. Further, the compound was called inactive in [19] and in [20].
With `COc1cc(F)c(F)c(Nc2ccc(I)cc2F)c1NS(=O)(=O)C1(C[C@H](O)CO)CC1`, the Potency in experiment [1] was 37.2 µM (active); in experiment [6], 20.9 µM (active); in experiment [7] it was 16.6 µM (active); in experiment [9], 11.8 µM (active); in experiment [10] it was 20.9 µM (active). Besides, the cell viability, % of control (lower = more cytotoxic) in experiment [2] was determined as 27.8%. Also, the viability (% of control) in [3] was 82.2%. For the same compound, the Potency entry in experiment [4], in experiment [5], in [11], in [13] and in [14] was “inactive” in each case. Also, the IC50 (viability decrease) in experiment [17] is 20.9 µM (active).
As to `O=c1[nH]cnc2[nH]ncc12`, the cell viability, % of control (lower = more cytotoxic) in experiment [2] stood at 124%. Besides, the viability (% of control) in [3] came out at 101%. The Potency entry in experiment [4], in experiment [5], in [6], in experiment [7], in experiment [8] and in experiment [9] was “inactive” throughout. Besides, the Potency entry in [18] and in experiment [14] was “inactive” in each case. Moreover, the compound was called inactive in experiment [19] and in experiment [20].
Turning to `O=C(O)c1ccc(-c2c[nH]c3ccc(-c4ccccc4)cc23)cc1C1CCCC1`, in experiment [15], the Potency was 2.35 µM (active). Further, the Potency result in [10], in experiment [11] and in [12] was “inactive” each time.

(Values after PubChem BioAssay (NCATS).)
